Measurements published in PMC5869772, “Quantitative profiling of BATF family proteins/JUNB/IRF hetero-trimers using Spec-seq”.

Molecular target: T1, BATF3;JUNB (human;human, UniProt Q9NR55;P17275 1-127;148-347, |)
T1 sequence 1: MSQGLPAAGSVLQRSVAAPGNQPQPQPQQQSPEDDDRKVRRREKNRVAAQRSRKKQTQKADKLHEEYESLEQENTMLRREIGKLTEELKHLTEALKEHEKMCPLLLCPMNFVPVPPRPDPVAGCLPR
T1 sequence 2: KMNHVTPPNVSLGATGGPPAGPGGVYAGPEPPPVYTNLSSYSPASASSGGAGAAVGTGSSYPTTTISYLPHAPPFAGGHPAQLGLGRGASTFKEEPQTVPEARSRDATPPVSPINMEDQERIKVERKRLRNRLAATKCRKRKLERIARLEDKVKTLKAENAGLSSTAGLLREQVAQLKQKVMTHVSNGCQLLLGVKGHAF
Test: Spec-seq (EMSA and sequencing of bound and unbound bands); 100 nM BATFx-JUNB, 1 uM dsDNA library, 50 mM K acetate, 20 mM Tris-acetate, 10 mM Mg acetate, 100 ug/ml BSA, pH 7.9, 10% glycerol, 30 min on ice; native 9% PAGE at 4 C; low values mean tight binding
Details: protein: recombinant;recombinant; tags: N-terminal mCherry-TEV, cleaved off;C-terminal 6His; copies: 1;1; dsDNA, one strand shown
How it was run: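 The protein, at 100 nM, was incubated with 1 μM double-stranded degenerate DNA library for 30 min on ice in NEB Cutsmart buffer with 10% glycerol, then resolved by native 9% PAGE at 4 °C. Excised bound and unbound bands were PCR-barcoded and Illumina-sequenced, and each sequence's relative binding energy in kT is −ln of its bound/unbound read-count ratio.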

Question: Which binding signal does the source give for “GATAGTCTCATTTTCACCCCGTGAAAGTGAGTCATTGTTCCATTACAGTATCTGT” here?
Answer: -1.65 kT

Question: With “GATAGTCTCATTTTCACCCCGTGAAATGAGTCCGTTGTTCCATTACAGTATCTGT” as the sequence, how does the binding signal read?
Answer: 1.04 kT

Question: With “GATAGTCTCATTTTCACCCCGTGAAATGCCGTCATTGTTCCATTACAGTATCTGT” as the sequence, how does the binding signal read?
Answer: -0.649 kT

Question: How did the binding signal turn out when “GATAGTCTCATTTTCACCCCGTGAAATCACTCATTTGTTCCATTACAGTATCTGT” was run?
Answer: -0.147 kT

Question: With “GATAGTCTCATTTTCACCCCGTGAAATGAGTTACTTGTTCCATTACAGTATCTGT” as the sequence, how does the binding signal read?
Answer: 0.809 kT

Question: For “GATAGTCTCATTTTCACCCCGTGAAATGAGTCTCTTGTTCCATTACAGTATCTGT”, which binding signal is on record?
Answer: 0.936 kT

Question: How did the binding signal turn out when “GATAGTCTCATTTTCACCCCGTGAAATGAGTCATTTGTTCCATTACAGTATCTGT” was run?
Answer: -1.42 kT

Question: For “GATAGTCTCATTTTCACCCCGTGAAAATGGGTCATTGTTCCATTACAGTATCTGT”, which binding signal is on record?
Answer: 0.203 kT

Question: How did the binding signal turn out when “GATAGTCTCATTTTCACCCCGTGAAATGAGTAAGTTGTTCCATTACAGTATCTGT” was run?
Answer: 0.139 kT

Question: With “GATAGTCTCATTTTCACCCCGTGAAATGACTCGGTTGTTCCATTACAGTATCTGT” as the sequence, how does the binding signal read?
Answer: 0.398 kT

Question: “GATAGTCTCATTTTCACCCCGTGAAACAGAGTCATTGTTCCATTACAGTATCTGT” was tested. Which binding signal did it give?
Answer: -0.0855 kT

Question: With “GATAGTCTCATTTTCACCCCGTGAAACTGAGTCATTGTTCCATTACAGTATCTGT” as the sequence, how does the binding signal read?
Answer: -1.63 kT

Question: For “GATAGTCTCATTTTCACCCCGTGAAATGAGTTAATTGTTCCATTACAGTATCTGT”, which binding signal is on record?
Answer: 0.279 kT

Question: For “GATAGTCTCATTTTCACCCCGTGAAAAGACGTCATTGTTCCATTACAGTATCTGT”, which binding signal is on record?
Answer: -0.682 kT

Question: Which binding signal does the source give for “GATAGTCTCATTTTCACCCCGTGAAATGACTCCATTGTTCCATTACAGTATCTGT” here?
Answer: 0.168 kT

Question: Which binding signal does the source give for “GATAGTCTCATTTTCACCCCGTGAAATGACGGCATTGTTCCATTACAGTATCTGT” here?
Answer: -0.439 kT

Question: Which binding signal does the source give for “GATAGTCTCATTTTCACCCCGTGAAATGAGTCGTTTGTTCCATTACAGTATCTGT” here?
Answer: 0.536 kT

Question: Which binding signal does the source give for “GATAGTCTCATTTTCACCCCGTGAAATGACGCATTTGTTCCATTACAGTATCTGT” here?
Answer: -0.479 kT

Question: Which binding signal does the source give for “GATAGTCTCATTTTCACCCCGTGAAATGACTAACTTGTTCCATTACAGTATCTGT” here?
Answer: 0.0773 kT

Question: For “GATAGTCTCATTTTCACCCCGTGAAATGTCTCATTTGTTCCATTACAGTATCTGT”, which binding signal is on record?
Answer: 0.725 kT

Question: How did the binding signal turn out when “GATAGTCTCATTTTCACCCCGTGAAATGACACACTTGTTCCATTACAGTATCTGT” was run?
Answer: 0.362 kT

Question: How did the binding signal turn out when “GATAGTCTCATTTTCACCCCGTGAAAGTGTGTCATTGTTCCATTACAGTATCTGT” was run?
Answer: -0.359 kT

Question: “GATAGTCTCATTTTCACCCCGTGAAATTACTCATTTGTTCCATTACAGTATCTGT” was tested. Which binding signal did it give?
Answer: -0.827 kT

Question: Which binding signal does the source give for “GATAGTCTCATTTTCACCCCGTGAAATGAGTCTGTTGTTCCATTACAGTATCTGT” here?
Answer: 0.723 kT

Question: Which binding signal does the source give for “GATAGTCTCATTTTCACCCCGTGAAATGACGTTATTGTTCCATTACAGTATCTGT” here?
Answer: -0.68 kT

Question: With “GATAGTCTCATTTTCACCCCGTGAAACTTAGTCATTGTTCCATTACAGTATCTGT” as the sequence, how does the binding signal read?
Answer: -0.762 kT

Question: With “GATAGTCTCATTTTCACCCCGTGAAACGACTCATTTGTTCCATTACAGTATCTGT” as the sequence, how does the binding signal read?
Answer: 0.267 kT

Question: With “GATAGTCTCATTTTCACCCCGTGAAATGAGTCCATTGTTCCATTACAGTATCTGT” as the sequence, how does the binding signal read?
Answer: 0.51 kT

Question: For “GATAGTCTCATTTTCACCCCGTGAAACTGGGTCATTGTTCCATTACAGTATCTGT”, which binding signal is on record?
Answer: 0.562 kT

Question: For “GATAGTCTCATTTTCACCCCGTGAAATTTAGTCATTGTTCCATTACAGTATCTGT”, which binding signal is on record?
Answer: -0.503 kT

Question: For “GATAGTCTCATTTTCACCCCGTGAAACTGCGTCATTGTTCCATTACAGTATCTGT”, which binding signal is on record?
Answer: -0.774 kT

Question: Which binding signal does the source give for “GATAGTCTCATTTTCACCCCGTGAAATGGGTCATTTGTTCCATTACAGTATCTGT” here?
Answer: 0.458 kT

Question: Which binding signal does the source give for “GATAGTCTCATTTTCACCCCGTGAAATGACTTAGTTGTTCCATTACAGTATCTGT” here?
Answer: 0.28 kT
